Assay results taken from the supplement of paper PMC6411743.
± gives the standard deviation of the averaged measurements. The full data set covers some 5,400 targets. This sample favours those with the largest changes.

Target: T1, FARSB (UniProt Q9NSD9)
T1 sequence (whole entry): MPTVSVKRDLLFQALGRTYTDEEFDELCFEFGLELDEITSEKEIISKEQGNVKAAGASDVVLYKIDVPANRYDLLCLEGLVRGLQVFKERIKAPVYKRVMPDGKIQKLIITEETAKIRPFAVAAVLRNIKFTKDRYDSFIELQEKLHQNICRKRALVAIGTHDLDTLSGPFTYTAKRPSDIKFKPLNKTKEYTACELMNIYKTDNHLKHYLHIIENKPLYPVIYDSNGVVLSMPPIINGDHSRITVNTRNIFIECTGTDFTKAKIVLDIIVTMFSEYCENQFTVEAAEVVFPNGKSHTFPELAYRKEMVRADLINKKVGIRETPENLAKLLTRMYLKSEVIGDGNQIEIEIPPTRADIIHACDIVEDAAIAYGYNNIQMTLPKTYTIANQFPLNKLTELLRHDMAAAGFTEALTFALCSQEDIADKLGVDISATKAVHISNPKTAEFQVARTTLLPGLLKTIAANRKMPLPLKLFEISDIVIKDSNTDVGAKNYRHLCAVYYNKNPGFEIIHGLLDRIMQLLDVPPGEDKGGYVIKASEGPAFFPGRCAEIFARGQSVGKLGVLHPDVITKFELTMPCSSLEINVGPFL
Assay: NP40-soluble protein abundance relative to vehicle (solubility fold change) (ratio); higher = more soluble protein in presence of GTP
Method: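 Solubility proteome profiling in Jurkat crude lysate. Lysate was treated with Mg-GTP (0.1-10 mM) for 10 min at room temperature and 3 min at 37 °C, then solubilised with 0.8% NP40 and benzonase, followed by ultracentrifugation. Proteins were quantified by TMT10 LC-MS/MS; the value is the NP40-soluble abundance relative to the NP40-processed vehicle, from 3 independent experiments.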

SMILES: Nc1nc2c(ncn2[C@@H]2O[C@H](COP(=O)(O)OP(=O)(O)OP(=O)(O)O)[C@@H](O)[C@H]2O)c(=O)[nH]1 [guanosine triphosphate]
- NP40-soluble protein abundance (concentration: 0.1mM): 1.05 ± 0.043
- NP40-soluble protein abundance (concentration: 0.5mM): 1.06 ± 0.074
- NP40-soluble protein abundance (concentration: 1mM): 0.933 ± 0.035
- NP40-soluble protein abundance (concentration: 2mM): 0.944 ± 0.091
- NP40-soluble protein abundance (concentration: 4mM): 0.954 ± 0.064
- NP40-soluble protein abundance (concentration: 6mM): 0.925 ± 0.059
- NP40-soluble protein abundance (concentration: 8mM): 0.875 ± 0.012
- NP40-soluble protein abundance (concentration: 10mM): 0.844 ± 0.057
